# Screening results as filed in PubChem.
# A549 viability – Nrf2 qHTS screen for inhibitors: counterscreen for cytotoxicity. A549 ARE-Fluc cells, CellTiter-Fluor viability, 18-24 h. Potency, µM (doses to about 46 µM), inactives show at the top dose activity change, negative = cytotoxicity, most hits filed as inhibitors. 0.16% of 390,000 active. AID 504648, 2011; also: % is scaled to controls: 0 for no effect and ±100 for the full control effect
#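 Cytotoxicity counterscreen: CellTiter-Fluor fluorescence was measured in A549 ARE_Fluc cells after 18-24 h of compound exposure in a concentration series. The subsequent BugLite luminescent read reports ARE-luciferase activity.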
# Nrf2 block – Nrf2 qHTS screen for inhibitors; A549 ARE-Fluc reporter, luciferase luminescence, 18-24 h; AID 504444, 2011; 2.1% of 360,000 active; Potency, µM (top dose mostly 46 µM), inactives show at the highest dose activity change, negative = inhibition, hits mostly inhibitors; also: % is scaled to controls: 0 for no effect and ±100 for the full control effect; nearly all actives have a fitted effect of over 60% in size
#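 Two sequential reads on A549 ARE_Fluc cells exposed to compound for 18-24 h: a CellTiter-Fluor fluorescence read for viability, then a luciferase luminescence read for Nrf2/ARE activity.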
# Pin1 inh – qHTS Assay to Find Inhibitors of Pin1; Pin1 FP peptide displacement, HiFluor488, 10 min; 0.009% of 390,000 active; Potency, µM (doses to about 115 µM), inactives show at the highest dose activity, negative = inhibition, usual class: inhibitors; AID 504891, 2011; active = well fitted inhibition curve with a large enough effect in the polarisation, with a control signal flat, not every such curve was filed as active; inconclusive = small, poorly fitted or top-dose-only effect, or effect the other way, or a change in a side signal; inactive = no such curve, though single readings can be large or run the other way; the % refers to the polarisation; also: % is scaled to controls: 0 for no effect and ±100 for the full control effect
# Target sequence (Q13526 whole entry, looked up): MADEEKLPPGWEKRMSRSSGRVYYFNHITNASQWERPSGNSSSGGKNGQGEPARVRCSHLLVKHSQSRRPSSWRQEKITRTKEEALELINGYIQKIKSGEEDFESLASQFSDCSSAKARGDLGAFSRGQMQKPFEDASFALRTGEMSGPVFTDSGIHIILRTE
# Nrf2 activator – qHTS of Nrf2 Activators | AREc32 ARE-luciferase reporter (MCF7-derived line), luminescence, 24 h | 0.31% of 410,000 active | Potency, µM (highest dose often 46.1 µM), inactives show at the highest dose activation, usual class: activators; also: % of control where 0% means no effect; nearly all actives have a fitted effect of over 65% in size
#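 Luminescent ARE reporter assay in AREc32_Fluc cells: overnight plating at 37 deg C, 24 hr compound incubation, Steady-Glo added, 30 min RT before reading.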
# * marks the source's active call; other numbers are inactive results; ? = inconclusive; . = no result shown; ! = not confirmed by another sample. Shown are actives, neighbours in structure and some others; about 2.2% of the full set was active somewhere. Unless noted, calls follow the shape of the dose curve; as a rule, active = well fitted curve in the direction sought with a large enough effect; inconclusive = small, poorly fitted or top-dose-only effect, or another doubt; inactive = no such curve, though single readings can be large; an effect the other way counts as inactive or inconclusive. Potency is read from the fitted curve at half-maximal effect.
SMILES,A549 viability,Nrf2 block,Pin1 inh,Nrf2 activator
COc1cc2c3c(c1OC)Oc1ccc(cc1)C[C@H]1c4c(cc(OC)c(OC)c4Oc4ccc(cc4)C[C@@H]3N(C)CC2)CCN1C,-27%,-7%,36%,1%
CC(=O)c1cccc(NC(=O)CSc2ncc3c(n2)-c2cc(Cl)ccc2N(Cc2ccccc2)S3(=O)=O)c1,-20%,-21%,45%,5%
Cc1ccc(CN(C)C(=O)c2cccc(S(=O)(=O)N3CCN(c4ccccc4)CC3)c2)cc1,-8%,?,22%,0%
COc1cc2c3cc1Oc1c(OC)c(OC)cc4c1[C@H](Cc1ccc(cc1)Oc1cc(ccc1O)C[C@H]3N(C)CC2)N(C)CC4,13µM*,-11%,-2%,4%
CCC(=NCc1ccc2c(c1)OCO2)c1c(O)n(C2CCCCC2)c(=O)[nH]c1=O,.,12µM*,73%,1%
CCc1ccc(-n2nc(C)c3c(C(=O)NCCc4ccc(OC)c(OC)c4)cc(C)nc32)cc1,-13%,23µM*,49%,7%
COC(=O)C1=C(c2ccc(-c3ccccc3)c(F)c2)C[C@@H]2CC[C@H]1N2C(=O)NCc1ccco1,-19%,15µM*,6%,0%
Cc1ccccc1C(=O)Nc1ccc(C(=O)OCc2cc(=O)n3nc(C4CC4)sc3n2)cc1,-20%,.,?,-1%
O=[N+]([O-])c1ccc(N2CCCC2)cc1N/N=C1\CN2CCC1CC2,9.2µM*,-23%,2%,2%
Cc1ccc(-n2nc3c(N4CCC(C(=O)NCc5ccccc5Cl)CC4)nnc(C)c3c2C)cc1,0%,?,25%,3%
CN(C)[C@@H]1C(=O)C(C(N)=O)=C(O)[C@@]2(O)C(=O)C3=C(O)c4c(O)ccc(Cl)c4[C@@](C)(O)C3C[C@@H]12 (some centres undefined),?,23µM*,15%,-1%
Cn1c(O)c(C(=Nc2ccccc2)SCc2ccc(Cl)cc2)c(=O)n(C)c1=O,?,23µM*,9%,16%
COc1ccc(NC(=O)Cn2c3ccccc3c3nc4n(c(=O)c32)CCS4)cc1,-8%,?,28%,3%
Cc1ccc(C)c(N2CCN(C(=O)CCS(=O)(=O)c3ccc4c(c3)oc(=O)n4C)CC2)c1,12%,21µM*!,1%,0%
O=C(Nc1ccc2c(c1)OCO2)c1cccn(Cc2ccc(F)cc2)c1=O,-14%,.,-4%,6%
O=P1(Oc2ccccc2)CC=CC(COC(c2ccccc2)(c2ccccc2)c2ccccc2)O1 (centres undefined),?,?,-5%,.
CCCNC(=O)N1[C@H]2CC[C@@H]1C(C(=O)OC)=C(c1ccc(-c3ccccc3)c(F)c1)C2,0%,16µM*,-2%,4%
O=c1c2ccccc2nc(/C=C\c2ccccc2F)n1-c1ccc(O)cc1,-4%,.,?,-1%
CC(=O)OCC12CC(OC(=O)CC(C)C)C(C)=CC1OC1C(O)C(OC(C)=O)C2(C)C12CO2 (centres undefined),.,0.021µM*,-1%,-2%
COC1CCC(OC2CC(C3(C)CCC4(CC(O)C(C)C(C(C)/C=C(\C)C(=O)C(C)CC(C)C(=O)O)O4)O3)OC3(OC(C4OC(O)(CO)C(C)CC4C)CC3C)C2C)OC1C (centres undefined),0.65µM*,0.41µM*,4%,8%
COc1ccccc1C1Nc2ccccc2-n2c(-c3ccccc3)c3c(=O)n(C)c(=O)n(C)c3c21 (centres undefined),8%,?,-2%,7%
Cc1ccc(NC(=O)C2CCCN(c3ncnc4onc(C)c34)C2)c(Cl)c1 (centres undefined),-11%,26µM*,-7%,1%
CCCCOc1ccc(C(=O)NCCc2csc(-c3ccc(OC)cc3)n2)cc1,-17%,.,?,0%
COC1=CC(=O)[C@]2(C=C1OC)OC[C@@H]1Oc3c(ccc4c3C=CC(C)(C)O4)C(=O)[C@@H]12,-10%,0.65µM*,?,6%
COc1cc2c3cc1Oc1cc(ccc1O)C[C@@H]1c4c(cc(OC)c(O)c4Oc4ccc(cc4)C[C@H]3N(C)CC2)CCN1C,8.2µM*,-13%,-5%,1%
COc1ccc(-c2cc(C(=O)N3CCN(c4ccccc4OC)CC3)c3cc(C(C)C)ccc3n2)cc1,0%,.,32%,2%
O=c1oc2cccnc2n1CCS(=O)(=O)c1ccc(F)cc1,-5%,-24%,-2%,?
COc1cccc(NC(=O)C2CCN(S(=O)(=O)c3cc(-c4noc(C)n4)ccc3C)CC2)c1,-7%,.,?,4%
Cc1ccccc1N1C(=O)NC(=O)/C(=C\c2cc(Br)c(N3CCOCC3)o2)C1=O,23µM*,16µM*,?,6%
Cc1ccc(-c2nnc(Nc3ccc(Br)cc3)c3ccccc23)cc1S(=O)(=O)NCc1nc2ccccc2[nH]1,-14%,?,13%,11%
